Experimental data: PubChem BioAssay (Tox21)
Inconclusive results are not listed. A call without a number means that no potency is given here. Calls of active or inactive are those of the source. The call rests on the fitted dose curve.

Experiment: Nuclear factor erythroid 2-related factor 2/antioxidant responsive element (Nrf2/ARE) small molecule agonists: luciferase reporter gene qHTS assay in human keratinocytes (AID 1919969); further: nearly all actives have a fitted effect of over 35% in size
Potency means the concentration at half of the fitted maximal effect.

Structure (SMILES)	Potency
CC(C)CCCC(C)CC=O (configuration not stated)	inactive
Cc1ccc(S(=O)(=O)C(I)I)cc1	6.11 µM (active)
